Assay [1] in a line: resazurin metabolic signal in HepG2 cells – cell-based, resazurin fluorescence, 24 h, PK04 Diversity Set, profiling panel (AID 1172). Also: test concentration not given here. As to conditions: HepG2 viability, higher = more signal. For orientation: Resazurin is reduced to fluorescent resorufin, in cell work by metabolically active cells.
Assay [2] in a line: budding yeast growth changes without added modifier – OD600, strain BY4716, 24 h, basal condition, primary screen (AID 1173). The following applies: S. cerevisiae BY4716 growth, OD600, 24 h; higher = more signal, called active from +8 up or from −8 down.
The nature of assay [3]: viability profiling in MM1S myeloma cells – cell-based, resazurin fluorescence, basal, 24 h, PK04 Diversity Set, profiling panel (AID 1174).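 Also: MM1S multiple myeloma cell line; test concentration not given here.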 The following applies: higher = more signal, called active from +8 up or from −8 down.
In assay [4] the target is Dihydroorotate dehydrogenase (quinone), mitochondrial (Plasmodium falciparum (isolate 3D7)) (UniProt Q08210). As to the kind of experiment: inhibition of P. falciparum DHODH – biochemical, C-terminal His tag, absorbance 600 nm, primary screen (AID 1175).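 Also: recombinant parasite enzyme with a five histidine tag at its C terminus; test concentration not given here.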 As to conditions: PfDHODH enzyme, DCIP absorbance 600 nm; higher = more signal, called active from +8 up or from −8 down.

Assay [5] is described as follows: inhibition of PAO1 biofilm formation – strain PAO1, LB-PBS medium, absorbance 600 nm, primary screen (AID 1176). Also: test concentration not given here. The following applies: P. aeruginosa PAO1 growth/biofilm, A600, 12 h; higher = more signal.
A short description of assay [6]: growth modulation of vineyard yeast isolate – strain RM11-1a, OD600, basal, 24 h, primary screen (AID 1177).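 Also: cultures grown under basal conditions with no added stressor; test concentration not given here.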 As to conditions: S. cerevisiae RM11-1a growth, OD600, 24 h; higher = more signal, called active from +8 up or from −8 down.
Assay [7] in a line: growth of efflux-deficient E. coli DRC39 – strain DRC39, OD650, 24 h, E. coli filamentation inducers, primary screen (AID 1178).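 Also: growth measured as culture turbidity by optical density at 650 nm; test concentration not given here.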 The following applies: E. coli DRC39 acrAB, higher = more signal, called active from +8 up or from −8 down.
Assay [8] is described as follows: growth of efflux-deficient E. coli DRC39 – strain DRC39, OD650, 48 h, E. coli filamentation inducers, primary screen (AID 1179).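 Also: screen aims at cell division blockers that make cells filament.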 As to conditions: E. coli DRC39 delta-acrAB growth, higher = more signal, called active from +8 up or from −8 down.
Assay [9] in a line: viability profiling in RPMI8226 myeloma cells – cell-based, resazurin fluorescence, basal, 24 h, PK04 Diversity Set, profiling panel (AID 1180).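 Also: RPMI8826 multiple myeloma cell line at 5000 cells per well; test concentration not given here.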 The following applies: higher = more signal.
In assay [10] the target is E3 ubiquitin-protein ligase XIAP (Homo sapiens) (UniProt P98170). As to the kind of experiment: small molecules binding XIAP protein – biophysical, small-molecule microarray, fluorescence 635 nm, primary screen (AID 1181).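 Also: score merges 667 nm emission and signal to noise over triplicate slides.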 As to conditions: higher = more signal.

The structures appear in SMILES notation. Calls of active or inactive are those of the source. Unless noted, no rule for the calls is given here.

Chain of Dihydroorotate dehydrogenase (quinone), mitochondrial (Plasmodium falciparum (isolate 3D7)) (Q08210 whole entry, looked up): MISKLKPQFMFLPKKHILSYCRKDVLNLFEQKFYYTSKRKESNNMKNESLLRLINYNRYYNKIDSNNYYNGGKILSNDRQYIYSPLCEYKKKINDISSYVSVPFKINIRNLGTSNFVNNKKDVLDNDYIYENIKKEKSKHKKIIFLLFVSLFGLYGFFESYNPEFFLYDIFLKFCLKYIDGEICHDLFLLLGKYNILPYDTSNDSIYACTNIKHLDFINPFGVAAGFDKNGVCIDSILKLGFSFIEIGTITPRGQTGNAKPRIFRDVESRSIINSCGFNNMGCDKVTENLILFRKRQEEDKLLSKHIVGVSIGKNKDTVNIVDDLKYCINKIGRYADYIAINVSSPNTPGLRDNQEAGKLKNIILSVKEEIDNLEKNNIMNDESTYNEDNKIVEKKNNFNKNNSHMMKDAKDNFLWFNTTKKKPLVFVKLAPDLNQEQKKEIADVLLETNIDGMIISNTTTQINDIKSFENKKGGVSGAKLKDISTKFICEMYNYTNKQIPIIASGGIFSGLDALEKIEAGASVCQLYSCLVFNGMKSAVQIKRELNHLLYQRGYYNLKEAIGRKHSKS
Chain of E3 ubiquitin-protein ligase XIAP (Homo sapiens) (P98170 whole entry, looked up): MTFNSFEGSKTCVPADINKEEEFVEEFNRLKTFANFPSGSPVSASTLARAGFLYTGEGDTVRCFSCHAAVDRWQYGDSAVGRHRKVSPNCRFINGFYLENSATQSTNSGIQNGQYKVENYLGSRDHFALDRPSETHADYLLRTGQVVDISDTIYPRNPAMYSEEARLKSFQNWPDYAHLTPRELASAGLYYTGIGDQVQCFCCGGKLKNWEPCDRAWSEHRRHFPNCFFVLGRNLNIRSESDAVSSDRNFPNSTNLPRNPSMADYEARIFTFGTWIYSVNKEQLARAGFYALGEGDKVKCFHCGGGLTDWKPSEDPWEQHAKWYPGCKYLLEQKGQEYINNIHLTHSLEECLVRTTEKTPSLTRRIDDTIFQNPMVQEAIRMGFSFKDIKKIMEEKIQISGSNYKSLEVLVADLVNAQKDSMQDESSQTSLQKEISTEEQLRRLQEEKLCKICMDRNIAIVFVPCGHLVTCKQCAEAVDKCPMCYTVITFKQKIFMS

Take `COC(=O)[C@@H]1CC[C@H](C)[C@@H](c2ccc(C)cc2)N1C(=O)c1ccc(C=NOC[C@H]2O[C@H](c3ccccc3)C=C[C@@H]2Oc2ccc(OC)cc2)cc1`: the z-score was 0.158 in assay [1]; 0.856 (inactive) in [2]; -0.0983 (inactive) in [3]; 0.0282 (inactive) in assay [5]; 0.386 (inactive) in assay [6]; -0.469 (inactive) in assay [7]. In addition, the z-score in [8] was -0.499 (inactive); in [9], 0.539. For the same compound, the composite z-score in [4] is 0.13 (inactive); in assay [10], -0.0773.

For the compound `CCOC(=O)[C@H](CC(C)C)NC(=O)CCC1CC(OC(=O)NCc2ccc3c(c2)OCO3)CC2(CCCC(COC(=O)NCCc3ccccc3OC)O2)O1` (stereo not given in full), the z-score was 0.686 in assay [1]; 0.594 (inactive) in assay [2]; -0.0143 (inactive) in assay [3]; 0.614 (inactive) in assay [5]; -0.173 (inactive) in [6]; -0.163 (inactive) in [7]. Also, the z-score is -1.02 (inactive) in assay [8] and 0.512 in assay [9]. Further, the composite z-score in assay [4] was -0.445 (inactive); in assay [10], -0.102.

Consider `COC(=O)[C@@H]1CC[C@H](C)[C@@H](c2ccc(Br)cc2)N1C(=O)C(F)(F)F`, for which the z-score in assay [1] is 0.0841; in [2], -0.475 (inactive); in assay [3], 0.27 (inactive); in [5] it was 0.213 (inactive); in assay [6], 1.21 (inactive); in assay [7], -0.0765 (inactive). Also, the results for the z-score in assay [8] and in [9] were -0.204 (inactive) and 0.399, respectively. For the same compound, the composite z-score was 0.724 (inactive) in assay [4] and 0.0225 in assay [10].

Regarding `COC(=O)[C@@H]1CC[C@H](C)[C@@H](c2ccc(C)cc2)N1C(=O)c1ccc(C=NO[C@@H](C)c2cc(-c3c(C)cc(C)cc3C)no2)cc1`, the z-score in assay [1] was -0.726; in [2] it was 1.36 (inactive); in assay [3], -0.321 (inactive); in assay [5], -0.925 (inactive); in assay [6] it was 0.378 (inactive); in [7], 0.218 (inactive). Further, the z-score in [8] was 1.04 (inactive); in assay [9], 0.0524. In addition, the composite z-score in assay [4] was 0.502 (inactive); in assay [10], -0.238.

As to `Cc1ccc(C(C)C)n1C(=O)OC(C)(C)C`, the z-score is -0.728 in [1]; -0.947 (inactive) in assay [2]; -1.46 (inactive) in assay [3]; 1.01 (inactive) in assay [5]; -1.18 (inactive) in [6]; 0.32 (inactive) in [7]. Further, the z-score in assay [8] is -0.113 (inactive); in assay [9] it was -1.65. The values for the composite z-score in assay [4] and in [10] were -1.24 (inactive) and -0.0509, respectively.

As for `C[C@H]1CC[C@@H](C(=O)O)N[C@@H]1c1ccc(C#Cc2ccccc2)cc1`, the z-score in assay [1] is -0.214; in [2] it was -19.1 (active); in [3], -0.477 (inactive); in assay [5], -0.446 (inactive); in assay [6], -18.9 (active); in [7], -0.0449 (inactive). Moreover, the z-score in assay [8] is -0.384 (inactive); in assay [9], 0.0569. Also, the figures for the composite z-score in assay [4] and in assay [10] were -1.36 (inactive) and -0.0773, respectively.

Consider `COc1ccc(O[C@H]2C=C[C@@H](c3ccccc3)O[C@@H]2COC(=O)CCC(C)=NOC[C@@H](O)COCc2ccco2)cc1`, for which the z-score is 0.206 in [1]; -1.06 (inactive) in assay [2]; -1.11 (inactive) in assay [3]; -0.0903 (inactive) in assay [5]; -1.48 (inactive) in assay [6]; -0.129 (inactive) in assay [7]. Moreover, the z-score in assay [8] was -0.902 (inactive); in [9], 0.37. Further, the values for the composite z-score in assay [4] and in assay [10] were -2.35 (inactive) and 0.122, respectively.

For `CCCCOC(OCCCC)C(O)CSc1ccc2ccccc2c1` (stereo not given), the z-score in [1] was -0.879; in assay [2] it was -2.07 (inactive); in assay [3] it was -1.99 (inactive); in assay [5] it was 0.344 (inactive); in assay [6] it was 0.363 (inactive); in [7], 0.872 (inactive). For the same compound, the z-score in assay [8] is 1.01 (inactive); in assay [9] it was -1.37. The composite z-score in assay [4] is -0.161 (inactive); in assay [10] it was 0.0506.

`CCN1C(C)=C(C(=O)OC)[C@@H](c2ccccc2)N2C(=O)[C@](O)(C(=O)OC)CC(C(C)=O)=C12`: the z-score is -0.0348 in [1]; -1.38 (inactive) in [2]; 0.136 (inactive) in [3]; -0.242 (inactive) in assay [5]; -0.695 (inactive) in assay [6]; 0.538 (inactive) in [7]. The z-score is 0.866 (inactive) in assay [8] and -0.11 in [9]. For the same compound, the composite z-score in assay [4] was -1.27 (inactive); in assay [10], 0.0264.

Consider `C[C@@H]1CC[C@H]2C(=O)OC(Cc3ccccc3)CN2[C@H]1c1ccc(Br)cc1` (stereo not given in full), for which the z-score in assay [1] is 0.352; in [2] it was -3.48 (inactive); in assay [3], 0.417 (inactive); in assay [5], -0.658 (inactive); in [6], 0.2 (inactive); in [7], 1.06 (inactive). Further, the z-score in assay [8] was 0.485 (inactive); in [9] it was -0.726. Also, the composite z-score is 0.637 (inactive) in [4] and 0.0299 in [10].

On to `COc1ccc(O[C@H]2C=C[C@@H](C#Cc3ccccc3)O[C@@H]2CO)cc1`, for which the z-score in [1] is 0.124; in [2], -10.4 (active); in assay [3], -1.24 (inactive); in assay [5] it was 0.0372 (inactive); in [6] it was -0.76 (inactive); in [7] it was 0.633 (inactive). For the same compound, the results for the z-score in assay [8] and in assay [9] were 0.14 (inactive) and -0.021, respectively. In addition, the composite z-score in assay [4] was -0.759 (inactive); in [10], -0.0412.

Take `CC(CCN1CCCc2nc(C)c(C)cc21)=NOC[C@@H](C)[C@H](OCc1ccccc1)C(C)C`: the z-score in assay [1] was -0.135; in assay [2] it was -3.26 (inactive); in assay [3], 0.0518 (inactive); in assay [5], -0.0417 (inactive); in assay [6], -1.86 (inactive); in assay [7] it was -0.787 (inactive). The z-score was 0.262 (inactive) in assay [8] and -0.0093 in assay [9]. The composite z-score in assay [4] is -2.07 (inactive); in assay [10], 0.0153.

The values are drawn from PubChem BioAssay.
